# Test results as given in the supplement of paper PMC10105736.
# A number with no mark means an inactive call.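 Rule for the calls: active = MAPPIT score above the 99th percentile of random reference set scores in the same batch; inactive = at or below it.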
# Columns and labels:
# Assay in all cases: MAPPIT interaction score (arbitrary units); higher = stronger binary interaction signal, active = hit call of the paper
# [1] = molecular target: Zpr1; conditions: MAPPIT configuration: N-N; pair source set: Finley_Y2H
# [2] = molecular target: sinah; conditions: MAPPIT configuration: N-N; pair source set: Lit-BS-16
# [3] = molecular target: Yp2; conditions: MAPPIT configuration: N-N; pair source set: Curagen_high_conf
# [4] = molecular target: bru3; conditions: MAPPIT configuration: N-N; pair source set: DPIM
# [5] = molecular target: Zif; conditions: MAPPIT configuration: N-N; pair source set: screen_2
# [6] = molecular target: alrm; conditions: MAPPIT configuration: N-N; pair source set: DPIM
# [7] = molecular target: Xbp1; conditions: MAPPIT configuration: N-N; pair source set: Curagen_low_conf
# [8] = molecular target: brat; conditions: MAPPIT configuration: N-N; pair source set: Lit-BM-16
# [9] = molecular target: bcd; conditions: MAPPIT configuration: N-N; pair source set: Lit-BM-16
# [10] = molecular target: Yif1; conditions: MAPPIT configuration: N-N; pair source set: RRS
# [11] = molecular target: abs; conditions: MAPPIT configuration: N-N; pair source set: DPIM
# 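Note: HEK293T cells with Epo stimulation, STAT-responsive firefly luciferase reporter, fold induction versus unstimulated cells divided by the larger fold induction of two negative controls lacking either bait or prey.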
binder,measurement,setting,value
esn (protein) MQQAPQQQQHPHPPSSSYYTQTESELLQIEAGGTGLTFASHSQRPESAISQVASTAHLDVPSAASSGSGGSAVSGGSGGAPESAGRFVSPLQRRHCQPPSHLPLNSVASPLRTASYKSAAAVAGHGFHHSHHQQLDFQRNSQSDDDSGCALEEYTWVPPGLRPDQVRLYFSQLPDDKVPYVNSPGEKYRVKQLLHQLPPQDNEVRYCHSLSDEERKELRIFSAQRKREALGRGAVRLLSDERPCKGCEEPLSGGDIVVFAQRLGAQLCWHPGCFVCSVCKELLVDLIYFQRDGNLYCGRHHAETQKPRCSACDEIIFSDECTEAEGRTWHMKHFACQECEHQLGGQRYIMREGKPYCLACFDTMFAEYCDYCGEVIGVDQGQMSHDGQHWHATDQCFSCCTCRCSLLGRPFLPRRGTIYCSIACSKGEPPTPSDTSSGPQLRPTHRASTSSQIAKSPRRGGERERDPGRKAHHGHPKATGSAGDLLERQERQRMEAAGVADLLLGGGVPGMPRPAHPPPIDLTELGISLDNICAGDKSIFGDTQTLTNSMPDMLLSKADDSHSYQSIDKINLNSPSNSDLTQSTQELANELELDNEPVRELPHDGYEQLFANNRNQEHPAEQYDDEQLDNRPMKEVRFHSVQDTMSRSKSYTDNSNARRRRRRRNQSRSSSEMQINQTNLRLHNAQTQVGTTPLNLLNNLDNCDVASICSTCSSSSSSDMDDYVYRLPARKHYGGVRVAYVPNDALAYERKKKMAQDSSLAPGAGNASVGGAPAIMHESKNCTIS,MAPPIT interaction score,[1],0.202
same,MAPPIT interaction score,[2],3.43 (active)
Nup107 (protein) MADSPFPRSSRSGLLRTTLNSSMPPQNLSHSLLILEKSNAEQNELSLMEDTGDDLDRGKSRMDVLFPQFFDVLQAQGNGQEAFEVIQSLTQVCRGVVEQLELEIDHGMGGEQGARQRESMLTWLRQEINTWRLLHALFYDRILLQTDRQADDEMQDGPTLGGSEKEVIQQLYALNATLREYQLVVDWLEACYDRGEQQNPLHAHDRMMAWENTLFQLENLQGAAFGKGHKIVTRLDPDAPVREKRPLHALDEEDNLRLSRAIFELIRAGRVDDGLKLCKHFGQTWRAAILEGWRLHEDPNFEQNVSVLHEKLPIEGNPRRDIWKRCAWMLADSKNYDEYSRATAGVFSGHLGSLKTLLHSNWHDLLWAHLKVQIDIRVESEIRGCCLKNYQPMPDDYWNGRMTMEQIFEELNVAKDASVRDFAQSQLGIIQRHLILDTCGELIQHMVRWVEKDTSQQSPHQLRFMAHIVLFLRQIGRVEQERQAEKIVAAYVEALIARGEPQLIAYYTASLSNPLQVQLYSRFLEQVEQKRPRELAVDAALQAGLDVEQITRVTVQNIRLAHQPLGEFGEPQSGEISAIDQRKISALEWLIHLPEQRGELLWQANAMIRTYLASSKVECMRQTFRMVPADIVQQLVSLYGSVDNIPPREECCLKEYLCYKAYLSGVDSFVEWNRLQQNRPKKPQTSHAASSQDNFTERMASERKEQAHRSEVVRWEHKVKEQAKQTIELLYNVLMFPDKGWLVDPFIAKLPENAVQLSWDHRLLQMEKLRSICIPEIALFLNEVMFKSGDFAGCVRLADEISSENRQLYKVYTKHKLAELLAKIADASLELLNSKLDPWGYPITT,MAPPIT interaction score,[3],0.235
abs (protein) MAHVKRYRRSSKSSEEGDLDNEDYVPYVPVKERKKQHMIKLGRIVQLVSETAQPKSSSENENEDDSQGAHDVETWGRKYNISLLDQHTELKKIAEAKKLSAVEKQLREEEKIMESIAQQKALMGVAELAKGIQYEQPIKTAWKPPRYIREMSEEEREAVRHELRILVEGETPSPPIRSFREMKFPKGILNGLAAKGIKNPTPIQVQGLPTVLAGRDLIGIAFTGSGKTLVFVLPVIMFALEQEYSLPFERNEGPYGLIICPSRELAKQTHEIIQHYSKHLQACGMPEIRSCLAMGGLPVSEALDVISRGVHIVVATPGRLMDMLDKKILTLDMCRYLCMDEADRMIDMGFEEDVRTIFSFFKGQRQTLLFSATMPKKIQNFARSALVKPVTINVGRAGAASMNVTQQVEYVKQEAKVVYLLDCLQKTAPPVLIFAEKKQDVDCIHEYLLLKGVEAVAIHGGKDQEERSRAVDAYRVGKKDVLVATDVASKGLDFPNVQHVINYDMPDDIENYVHRIGRTGRSNTKGLATTLINKTTEQSVLLDLKHLLIEGKQEVPDFLDELAPETEHQHLDLGDSHGCTYCGGLGHRITECPKLEAVQNKQASNIGRRDYLSNTAADY,MAPPIT interaction score,[4],-0.236
eIF4E1 (protein) MQSDFHRMKNFANPKSMFKTSAPSTEQGRPEPPTSAAAPAEAKDVKPKEDPQETGEPAGNTATTTAPAGDDAVRTEHLYKHPLMNVWTLWYLENDRSKSWEDMQNEITSFDTVEDFWSLYNHIKPPSEIKLGSDYSLFKKNIRPMWEDAANKQGGRWVITLNKSSKTDLDNLWLDVLLCLIGEAFDHSDQICGAVINIRGKSNKISIWTADGNNEEAALEIGHKLRDALRLGRNNSLQYQLHKDTMVKQGSNVKSIYTL,MAPPIT interaction score,[5],-0.101
sun (protein) MTAWRAAGITYIQYSNIAARILRESLKTGLRADAAKRDASHVKFTPWANGKPAQRQTQSES,MAPPIT interaction score,[6],-0.31
Ubc2 (protein) MSSTPAAGSAAEVATSSATSNAPSAPSTTASNVSNTSQPTTAGTPQARGGRGSNANGGASGSNAGGGDEPRKEAKTTPRISRALGTSAKRIQKELAEITLDPPPNCSAGPKGDNLYEWVSTILGPPGSVYEGGVFFLDIHFSPEYPFKPPKVTFRTRIYHCNINSQGVICLDILKDNWSPALTISKVLLSICSLLTDCNPADPLVGSIATQYLQNREEHDRIARLWTKRYAT,MAPPIT interaction score,[7],-0.108
nos (protein) MSQHFTSIFENLRFVTIKRSTNAQQQQQQQQQQLQQQQQQLQQQKAQTQQQNSRKIKTQATPTLNGNGLLSGNPNGGGGDSSPSHEVDHPGGAQGAQAAGGLPSSSGTPLRHHKRASISTASPPIRERRGTNTSIVVELDGSGSGSGSGGGGVGVGQGAGCPPSGSCTASGKSSRELSPSPKNQQQPRKMSQDYRSRAGSFMHLDDEGRSLLMRKPMRLKNIEGRPEVYDTLHCKGREILSCSKATCTSSIMNIGNAAVEARKSDLILEHAKDFLEQYFTSIKRTSSTAHETRWKQVRQSIETTGHYQLTETELIYGAKLAWRNSSRCIGRIQWSKLQVFDCRYVTTTSGMFEAICNHIKYATNKGNLRSAITIFPQRTDAKHDYRIWNNQLISYAGYKQADGKIIGDPMNVEFTEVCTKLGWKSKGSEWDILPLVVSANGHDPDYFDYPPELILEVPLTHPKFEWFSDLGLRWYALPAVSSMLFDVGGIQFTATTFSGWYMSTEIGSRNLCDTNRRNMLETVALKMQLDTRTPTSLWKDKAVVEMNIAVLHSYQSRNVTIVDHHTASESFMKHFENESKLRNGCPADWIWIVPPLSGSITPVFHQEMALYYLKPSFEYQDPAWRTHVWKKGRGESKGKKPRRKFNFKQIARAVKFTSKLFGRALSKRIKATVLYATETGKSEQYAKQLCELLGHAFNAQIYCMSDYDISSIEHEALLIVVASTFGNGDPPENGELFSQELYAMRVQESSEHGLQDSSIGSSKSFMKASSRQEFMKLPLQQVKRIDRWDSLRGSTSDTFTEETFGPLSNVRFAVFALGSSAYPNFCAFGQYVDNILGELGGERLLRVAYGDEMCGQEQSFRKWAPEVFKLACETFCLDPEESLSDASLALQNDSLTVNTVRLVPSANKGSLDSSLSKYHNKKVHCCKAKAKPHNLTRLSEGAKTTMLLEICAPGLEYEPGDHVGIFPANRTELVDGLLNRLVGVDNPDEVLQLQLLKEKQTSNGIFKCWEPHDKIPPDTLRNLLARFFDLTTPPSRQLLTLLAGFCEDTADKERLELLVNDSSAYEDWRHWRLPHLLDVLEEFPSCRPPAPLLLAQLTPLQPRFYSISSSPRRVSDEIHLTVAIVKYRCEDGQGDERYGVCSNYLSGLRADDELFMFVRSALGFHLPSDRSRPIILIGPGTGIAPFRSFWQEFQVLSDLDPTAKLPKMWLFFGCRNRDVDLYAEEKAELQKDQILDRVFLALSREQAIPKTYVQDLIEQEFDSLYQLIVQERGHIYVCGDVTMAEHVYQTIRKCIAGKEQKSEAEVETFLLTLRDESRYHEDIFGITLRTAEIHTKSRATARIRMASQP,MAPPIT interaction score,[8],-0.851
Bin1 (protein) MANVESMIVEEKTQVKQIDREKTCPMLLRVFCSTGRHHSVSEYMFGNVPTNELQIYTWQDATLHELTSLVRDVNPDTRKKGTYFDFAVVYPNFRSNHFQMREIGVTCTGQKGIDDNKTLAQAKFSIGDFLDISITPPNRLPPTARRQRPY,MAPPIT interaction score,[9],-0.341
noi (protein) METLLEQQRRLHEERERLVKLMVDEHATKKPGEKERIHSEHRLKYLMELHHNSTSQLRDLYEDKDNERKAEIAALSGPNEFNEFYARLKQIKQFYKSHPAEVSVPLSVEFDEMIRVYNNPDDMSALVEFTDEEGGGRYLDLNECYELYLNLRSVEKLDYITYLMSFDHVFDIPRERKNREYRIYIETLNDYLHHFILRIQPLLDLEGELLKVELDFQRQWLMGTFPGFSIKETESALANTGAHLDLSAFSSWEELASLGLDRLKSALVALGLKCGGTLEERAQRLFSTKGKSTLDPALMAKKPSAKTASAQSREHERHKEIAQLEALLYKYADLLSEQRAATKENVQRKQARTGGERDDSDVEASESDNEDDPDADDVPYNPKNLPLGWDGKPIPYWLYKLHGLNISYNCEICGNFTYKGPKAFQRHFAEWRHAHGMRCLGIPNTAHFANVTQIEDAITLWEKLKSQKQSERWVADQEEEFEDSLGNVVNRKTFEDLKRQGLL,MAPPIT interaction score,[10],-0.019
mtTFB2 (protein) MLPLRCSWSFARANYSTKKELVTRYSGDFPEKLLNRKQKVPTHMYIANSEAAARINQYLEPHFQSSGCDTVMELNSGAGYFTRHLLDRESQFRRIILLESMDHFMPKIQELHTLYPERVKVRQGDFVNLWKLVYMDKMDGGSRVADLLSDVPQKAFTDDINMLVFGAVGSYPFFKHLINSLIFQTSLFNLGRCEMILAMPPPIYIHLTCNNEIGYLIYRSTSVLFQILFEHKFIAKVPREDFLPQQMAYSPTKSSKLGKVQSINPEYLYLVKFTPRRNLHELCQSQDLPALWFFIKQNYVSRRNRIIPNLEKWVPGCGPRLIINPKSSESVTPIYPDELPKKLPQYSCQSTTMSTRNYYPGINIYTQFGDLLPSQILTLFSQFRQWPEYGESSFLASLENALLKLETANDEPNLEDGVTLPEEDDAEADEIIEEESPVPATTPVKRRRKASS,MAPPIT interaction score,[11],2
